In the emibetuzumab library of Makowski et al. (2022) one finds antigen binding call data, which are given here for 58 variants.

The other results are listed elsewhere or left out. The true hit rate is not given.

Sequences and labels used below:
B1: VH:VL chains; a variant is named by its letters at X, in order (parent)
chain 1: QVQLVQSGAEVKKPGASVKVSCKASGYTFTDYXMHWVRQAPGQGLEWMGXVNPNXXXTTYNQKFEGRVTMTTDTSTSTAYMELRSLRSDDTAVYYCARXNXLDXWGQGTTVTVSS
chain 2: DIQMTQSPSSLSASVGDRVTITCSVSSSVSSIYLHWYQQKPGKAPKLLIYSTSNLASGVPSRFSGSGSGTDFTLTISSLQPEDFATYYCQVYSGYPLTFGGGTKVEIK

The experiment covers variants of B1. The experiment can be described thus: yeast display scFab, FACS + sequencing. To be noted: with MET. In short, it runs like this: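 Heavy-chain CDR mutant scFab yeast surface library, enriched by two magnetic rounds on HGFR-Fc-coated Protein A beads and then by FACS. Cells were labelled with 1 nM HGFR-Fc in PBSB with 1% milk and anti-Myc for 3 h at room temperature, and the top 50% antigen-positive cells were gated. Round-3 sorted and input populations were deep sequenced in two replicates. Antigen binding call: positive if a sequence occurred in both antigen-positive samples, negative if it occurred only in input.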
VEGTSSLD: the antigen binding call is on record as “no binding”.
The same measure for FRGEGSVS: “binds”; for YRGEGAVS: “binds”; for FRGEGAVS: “binds”.
Take FAATDSVS: the antigen binding call is given as “no binding”.
The value for FKGEGFGS was “no binding”.
The value for VEEEGALD was “no binding”; that for VTERSALD was “no binding”; that for VRKRGALD was “binds”.
The value for VRRGGALD was “binds”.
Regarding VKEKGALD, the antigen binding call is listed as “no binding”.
The same measure for VRRRGALD: “binds”.
As for VGGTSALD, the antigen binding call is “no binding”.
For the variant ATGEADAS, the antigen binding call is recorded as “no binding”.
DAEATSWV: the antigen binding call is “no binding”.
For DTGTGAGD, the antigen binding call is “no binding”.
The value for AEEKGSGD was “no binding”; that for YKGKGAWA was “binds”; that for VRGKGASA was “binds”.
The same measure for VKGKGASA: “no binding”; for VRTEDAWA: “binds”; for YRGKGAWA: “binds”.
Consider VRTEDDVA, for which the antigen binding call is “no binding”.
The value for VRTEDSWA was “no binding”.
The value for YATKGAWA was “no binding”; that for VARADSGV was “no binding”; that for VEAGDAAV was “no binding”.
On to VEGGGAWA, for which the antigen binding call is “no binding”.
The same measure for VRGGDDWA: “no binding”.
As for YRGKSSWA, the antigen binding call is “binds”.
Regarding YEGTGSWA, the antigen binding call is recorded as “no binding”.
VRGKGAWA: the antigen binding call was “binds”.
For YRGKGSWA, the antigen binding call is “binds”.
With YKGKGSWA, the antigen binding call is “binds”.
The value for DAARGDAA was “no binding”.
Take YRGAGAWV: the antigen binding call is reported as “binds”.
The value for DTGTGAGV was “no binding”; that for YRGAGSGV was “binds”; that for YRGTGAGV was “binds”.
The value for VTGTGAGV was “no binding”; that for YRGAGAGV was “binds”; that for YETGNVWF was “no binding”.
With DKEGGAVV, the antigen binding call is recorded as “no binding”.
The same measure for DAGGGDWV: “no binding”.
For VTTRADVF, the antigen binding call is “no binding”.
Take DGGRAFWF: the antigen binding call is recorded as “no binding”.
The value for VARKGVGV was “no binding”; that for YRGAGALV was “binds”.
The same measure for YTGTSDWV: “no binding”; for YRRGSASV: “binds”.
The same measure for YTRGSAWV: “no binding”; for YRRGSSSV: “binds”.
Turning to YKRGSAWV, the antigen binding call was “binds”.
The value for YKRRDAWV was “no binding”; that for YARADSSV was “no binding”; that for VKEADAWV was “no binding”.
The value for YKRGSASV was “binds”; that for SKKGDFWV was “no binding”.
